The list is not random: actives were taken first. Their share in the collection is about 5.4%.
ALR inh: blocks human ALR sulfhydryl oxidase activity; AID 485317; P55789; purified ALR, DTT oxidation, H2O2 HRP-luminol luminescence; 290,000 tested, 3.8% active; inhibition, % (concentration not given with the values);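 active = mean replicate inhibition above about 79%, with every replicate also reaching it, limit read from the data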
Target sequence (P55789 whole entry, looked up): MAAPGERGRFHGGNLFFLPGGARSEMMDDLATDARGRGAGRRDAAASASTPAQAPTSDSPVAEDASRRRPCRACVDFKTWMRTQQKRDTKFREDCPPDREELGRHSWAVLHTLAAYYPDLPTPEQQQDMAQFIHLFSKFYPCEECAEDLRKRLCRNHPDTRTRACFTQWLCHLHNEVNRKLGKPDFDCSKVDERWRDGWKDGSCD
aDG glyco act: alpha-DG glycosylation activation; activation, % at 10 µM; Pro5-aDG cells, alpha-DG glycosylation AlphaScreen (IIH6); 0% Pro5, 100% B10-LARGE cell signal; 360,000 tested, 0.22% active;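 active = activation of at least 8% versus controls, or a plate z-score of at least 8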;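 also: Pro5 are CHO cells carrying HIG-tagged alpha-DG that lacks glycosylation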
rCAG binder: molecules binding r(CAG) RNA repeats. r(CAG) RNA repeat, TO-PRO-1 dye displacement fluorescence. inhibition, % at 3 µM. 370,000 tested, 1.3% active. AID 651821;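 active = inhibition above the plate cutoff, the mean of all test compounds on that plate plus 3 SD, cut at about 35% in these data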;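 also: higher means more dye released from RNA so lower well fluorescence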
PHOSPHO1 block: PHOSPHO1 (human) inhibition. inhibition, % at 13.3 µM. recombinant PHOSPHO1, absorbance phosphatase assay. 290,000 tested, 1.1% active; in the data active = inhibition above about 60%
Target sequence (Q8TCT1 whole entry, looked up): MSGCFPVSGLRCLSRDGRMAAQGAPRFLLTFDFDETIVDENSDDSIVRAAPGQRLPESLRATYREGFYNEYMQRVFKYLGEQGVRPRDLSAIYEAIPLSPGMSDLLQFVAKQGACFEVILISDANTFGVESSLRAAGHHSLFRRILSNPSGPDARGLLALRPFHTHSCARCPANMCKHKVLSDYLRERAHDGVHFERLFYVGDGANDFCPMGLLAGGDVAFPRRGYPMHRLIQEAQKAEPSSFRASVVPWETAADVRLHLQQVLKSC
APOBEC3A inh: human APOBEC3A DNA deaminase inhibition | recombinant A3A, FAM/TAMRA ssDNA deamination fluorescence | inhibition, % at 20 µM | 330,000 tested, 0.41% active | AID 493011;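 active = at least 40% inhibition at 20 µM here, with at most 30% in a related deaminase screen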
Target sequence (P31941 whole entry, looked up): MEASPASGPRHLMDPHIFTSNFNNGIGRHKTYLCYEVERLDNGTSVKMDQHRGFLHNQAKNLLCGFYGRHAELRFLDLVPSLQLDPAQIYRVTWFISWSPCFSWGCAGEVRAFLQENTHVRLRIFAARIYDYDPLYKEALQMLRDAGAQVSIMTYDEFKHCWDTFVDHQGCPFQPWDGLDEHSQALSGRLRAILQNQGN
A3G deaminase: APOBEC3G (human) deaminase inhibition. Q9HC16. recombinant A3G, ssDNA deamination FAM/TAMRA fluorescence. inhibition, % at 20 µM. 330,000 tested, 0.28% active;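 active = inhibition of at least 40% at 20 µM, with no more than 30% in the related APOBEC3A deaminase screen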
Large screens that a line does not name were inactive.

COC(=O)c1cc(-c2cccc(C#N)c2)c(=O)n2c1CCC2	none (no result: ALR inh, aDG glyco act, PHOSPHO1 block, APOBEC3A inh, A3G deaminase)
O=c1c2c3c(sc2[nH]c(=S)n1Cc1ccco1)CCC3	ALR inh 93
CCOC(=O)N1CCC(NC(=O)c2ccc3snnc3c2)CC1	ALR inh 98
O=C(Nc1c(C(=O)O)oc2ccc(Br)cc12)c1ccccc1	ALR inh 95 (no result: rCAG binder)
CC(=O)Nc1ccc(S(=O)(=O)N2CCN=C2SCc2ccccc2C)cc1	ALR inh 98
COc1ccc(NC(=O)CSc2nc3c(c(-c4cccs4)c2C#N)CN(C)CC3)cc1OC	ALR inh 99.3
O=C(c1cccc2nccnc12)N1CCCC(Nc2ccc(F)c(F)c2)C1 (configuration not stated)	none
O=C(CN1CCN(c2ccc(O)cc2)CC1)NC(=O)NCc1ccco1	ALR inh 98.5
COc1ccc(NC(=O)C2CCC(CNc3c(N4CCOCC4)c(=O)c3=O)CC2)cc1Cl (configuration not stated)	none
CN1NC(=O)c2ccccc2NC1=S	none (no result: ALR inh, aDG glyco act, PHOSPHO1 block, APOBEC3A inh, A3G deaminase)
O=C(CN1c2ccccc2Sc2ccccc21)N/N=C/c1ccc(Cl)cc1Cl	none
Cn1ccnc1SCc1cn2cc(Br)ccc2n1	ALR inh 98.6
CN(C)c1ccc(NC(=O)c2ccc(N3CCOCC3)nc2)cc1	ALR inh 99.7
COc1ccc(NC2CCCN(C(=O)C3(C)CCCCC3)C2)cc1 (configuration not stated)	ALR inh 97
COc1ccc(-n2c(CNC(=O)c3ccc(S(=O)(=O)N4CCCC4)cc3)n[nH]c2=S)cc1	ALR inh 91.2
COc1ccc(C(CC(=O)N2CCCCC2)c2c(O)cc(OC)cc2OC)cc1 (configuration not stated)	none (no result: ALR inh)
CCOC(=O)c1c(C#N)c(SCC(=O)Nc2ccc(OC)cc2)nc2c1CN(CC)CC2	ALR inh 99.3
O=C(C1CC1c1ccccc1)N1CCOCC1 (configuration not stated)	ALR inh 98.4
C[C@H]1COc2cc(Br)ccc2S(=O)(=O)N1Cc1cn(Cc2ccc(F)cc2)nn1	none (no result: ALR inh, aDG glyco act, PHOSPHO1 block, APOBEC3A inh, A3G deaminase)
CN1C(=S)SC(N(O)C=C2C=CC(=O)C=C2)C1(C)C (configuration not stated)	none (no result: ALR inh)
CCCCCCN1CCS(=O)(=O)N(Cc2ccc(OC)cc2)C(C(=O)OC)C1 (configuration not stated)	none (no result: ALR inh, aDG glyco act, PHOSPHO1 block, APOBEC3A inh, A3G deaminase)
O=C(CN(c1ccccc1)S(=O)(=O)c1ccccc1)NCCSCc1ccco1	PHOSPHO1 block 71.7
CSc1ccc(CNc2ncc(-c3cccc([N+](=O)[O-])c3)n2C)cc1	ALR inh 98
O=C(CN1CCN(c2ccccc2)CC1)Nc1ccccc1Cl	ALR inh 97.8
O=C(OCn1nnc2ccccc2c1=O)c1ccc(F)c(S(=O)(=O)N2CCOCC2)c1	none (no result: ALR inh, PHOSPHO1 block, APOBEC3A inh, A3G deaminase)
CC(=O)c1cc2cc(O)ccc2o1	PHOSPHO1 block 88.9 (no result: ALR inh)
CCOc1ccc(C(c2c(O)nc(SC)n(C)c2=O)c2c(O)nc(SC)n(C)c2=O)cc1	ALR inh 98
COC(=O)C1=C(C)N(Cc2ccccc2)C(=NCc2ccc(OC)cc2)N[C@H]1c1cccc(F)c1	none
COC(=O)[C@@H](NC(=O)Nc1cccc(OC)c1)C(C)C	PHOSPHO1 block 60.1
O=S(=O)(c1ccccc1)c1cc(O)ccc1O	ALR inh 97.8
O=C1CCCCN1CCc1c[nH]c2ccccc12	ALR inh 86.8
CC(C)CCN(C)C1CCN(C(=O)Nc2ccccc2)CC1	none (no result: ALR inh, aDG glyco act, PHOSPHO1 block, APOBEC3A inh, A3G deaminase)
COc1cccc(N2CCN(CC(=O)NC(C)c3ccccc3)CC2)c1 (configuration not stated)	ALR inh 81.2
O=C(NNC(=S)Nc1ccccc1Cl)c1ccccc1Cl	ALR inh 90
COc1cccc(Nc2nc(-c3sc(C)nc3C)cs2)c1	none
CCOC(=O)C1CCN(c2nc(N)c3c(N)nc(SCC(=O)O)cc3c2C#N)CC1	rCAG binder 35 (no result: ALR inh, APOBEC3A inh, A3G deaminase)
O=C1NC(Cc2cnc[nH]2)C(=O)N2CCCC12 (configuration not stated)	none (no result: ALR inh, aDG glyco act, PHOSPHO1 block, APOBEC3A inh, A3G deaminase)
O=C(CN1C(=O)NC2(CCCC2)C1=O)NCc1ccccc1	none (no result: PHOSPHO1 block)
CCN(Cc1ccc(OC)c(F)c1)C(=O)CCl	ALR inh 97
CCn1c2c(c(C)cc1=O)C(=O)CC(C)(C)C2	none
CC(C)CN1C(=O)NC(NS(=O)(=O)c2ccc(N)cc2)(C(F)(F)F)C1=O (configuration not stated)	ALR inh 99
Cc1cc(C)nc(N2N=C(c3ccccc3)CC2=O)n1	none
Cc1nc2ccc(S(=O)(=O)N(C)CC(=O)NCc3ccc(N(C)C)cc3)cc2s1	ALR inh 84.7
CC(C)(C)OC(=O)N1CCC[C@@H]1C(=O)NCc1ccccc1	none (no result: ALR inh, aDG glyco act, PHOSPHO1 block, APOBEC3A inh, A3G deaminase)
CCOc1cc(/C=N/NC(=O)c2ccccc2-n2cccc2)ccc1O	ALR inh 99 (no result: PHOSPHO1 block)
CCOC(=O)c1c(-c2ccsc2)csc1N	PHOSPHO1 block 92
CCCCN(C)S(=O)(=O)c1cc2c(cc1Br)CCN2C(=O)C1CC1	none (no result: ALR inh, PHOSPHO1 block, APOBEC3A inh, A3G deaminase)
S=c1[nH]nc(-c2ccco2)n1/N=C/C=C/c1ccco1	PHOSPHO1 block 69.4
COc1ccc(N2C(=O)CSC23CCCCC3)cc1	ALR inh 98.5
O=C(CSc1nnc(-c2cnccn2)n1-c1ccccc1)Nc1ccc2cn[nH]c2c1	none (no result: ALR inh, aDG glyco act, PHOSPHO1 block, APOBEC3A inh, A3G deaminase)
COC(=O)[C@]12C[C@H](CC(=O)NCC3CCCCC3)C(=O)N(CCc3ccc(OC)c(OC)c3)C1=C[C@H](C(C)(C)C)O[C@@H]2C	none (no result: ALR inh, aDG glyco act, PHOSPHO1 block, APOBEC3A inh, A3G deaminase)
CCNC(=O)N1CCN(c2ccc(N3CCN(C(=O)NCC)[C@H](C)C3)c(C)c2)[C@@H](C)C1	none (no result: ALR inh, aDG glyco act, PHOSPHO1 block, APOBEC3A inh, A3G deaminase)
CCOC(=O)CC1C(=O)NCCN1C(=S)NC(=O)c1ccc(C)c(Br)c1 (configuration not stated)	none (no result: ALR inh, PHOSPHO1 block, APOBEC3A inh, A3G deaminase)
CCCCNC(=O)/C(C#N)=C/c1cccnc1	none
O=c1[nH]c2sc3c(c2c(=O)n1Cc1ccccc1)CCC3	none
O=C(CCN1CCc2ccccc21)c1ccc2c(c1)OCCO2	none
c1ccc(-n2c(SCc3cccc4ccccc34)nnc2-c2ccccn2)cc1	none (no result: ALR inh, aDG glyco act, PHOSPHO1 block, APOBEC3A inh, A3G deaminase)
Cc1cc(C(=O)N2CCCC(Nc3ccc(C)c(C)c3)C2)nc(C)n1 (configuration not stated)	none (no result: ALR inh, PHOSPHO1 block, APOBEC3A inh, A3G deaminase)
O=C(CN1C(=O)COc2ccccc21)NC1CCCC1	none
COC(=O)[C@]12C[C@H](CC(=O)N3CCSCC3)C(=O)N(Cc3ccc(Cl)cc3Cl)C1=C[C@H](C(C)C)O[C@@H]2C1CC1	none (no result: ALR inh, aDG glyco act, PHOSPHO1 block, APOBEC3A inh, A3G deaminase)
NC(=O)CC1(c2ccccc2)CCCCC1	none (no result: ALR inh, PHOSPHO1 block, APOBEC3A inh, A3G deaminase)
COC(=O)C1=C(C)N(Cc2ccccc2C(F)(F)F)C(=NCc2cccc(C(F)(F)F)c2)NC1CCc1ccccc1 (configuration not stated)	none (no result: ALR inh, aDG glyco act, PHOSPHO1 block, APOBEC3A inh, A3G deaminase)
CCn1c(=O)n(CC)c2cc(N3CCCC3)c(NC(=O)c3ccc(C)cc3)cc21	ALR inh 99
